Structures are written as SMILES. The full ranking holds about 110,000 compounds; the median of “z-score” is about -0.1, and the highest 2% start at about 2. Only a selection was taken, and the highest values are over-represented in it overall. Calls of active or inactive are those of the source.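 The calls were made as follows: active = z-score in the third read window above 3 or below -3; inactive = the rest.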 Non-standard residues stand in square brackets, D forms with d. Residues, ends and D or L forms follow the SMILES beside them. ξ: configuration not given here. *: point of attachment. Boc = CC(C)(C)OC(=O)*; ξP = O=C(O)C1CCCN1

The target of the assay is Metabotropic glutamate receptor 8 (Rattus norvegicus) (UniProt P70579). In words: rat mGluR8 modulators via GIRK flux, primary screen, cell-based, thallium flux, HTS (AID 488969). The settings on record: HEK293 rat mGluR8, GIRK (G protein-gated inwardly rectifying potassium channel) thallium flux, FluoZin2; at 10 µM; stronger effect = higher value; submaximal glutamate (EC20) added with thallium.
Chain of Metabotropic glutamate receptor 8 (Rattus norvegicus) (P70579 whole entry, looked up): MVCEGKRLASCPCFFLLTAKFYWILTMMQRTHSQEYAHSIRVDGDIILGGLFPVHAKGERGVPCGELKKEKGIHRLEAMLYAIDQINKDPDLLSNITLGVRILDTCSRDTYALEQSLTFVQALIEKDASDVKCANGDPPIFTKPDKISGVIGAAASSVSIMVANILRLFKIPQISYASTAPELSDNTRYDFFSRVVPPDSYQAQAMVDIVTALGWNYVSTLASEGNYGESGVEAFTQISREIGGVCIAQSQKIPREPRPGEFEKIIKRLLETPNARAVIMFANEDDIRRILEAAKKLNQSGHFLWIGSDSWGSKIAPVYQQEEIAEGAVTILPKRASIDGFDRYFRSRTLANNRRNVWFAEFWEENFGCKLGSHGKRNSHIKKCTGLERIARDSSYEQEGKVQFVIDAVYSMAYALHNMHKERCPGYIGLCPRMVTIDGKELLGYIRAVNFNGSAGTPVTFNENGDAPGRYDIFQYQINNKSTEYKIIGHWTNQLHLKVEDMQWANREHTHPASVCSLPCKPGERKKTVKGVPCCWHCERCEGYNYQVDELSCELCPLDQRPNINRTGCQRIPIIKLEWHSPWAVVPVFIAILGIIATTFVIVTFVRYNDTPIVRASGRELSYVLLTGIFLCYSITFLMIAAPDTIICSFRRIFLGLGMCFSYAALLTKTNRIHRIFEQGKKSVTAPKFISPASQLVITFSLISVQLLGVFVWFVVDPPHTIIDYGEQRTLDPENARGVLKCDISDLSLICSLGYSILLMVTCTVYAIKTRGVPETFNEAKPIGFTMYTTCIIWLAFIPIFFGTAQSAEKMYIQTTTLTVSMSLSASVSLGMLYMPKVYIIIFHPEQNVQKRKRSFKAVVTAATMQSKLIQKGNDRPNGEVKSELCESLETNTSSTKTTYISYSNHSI
With `CC(C)COC(=O)C(C#N)c1nc2ccccc2nc1N1CCN(Cc2ccccc2)CC1` (configuration not stated), the z-score was -0.213.
Then `COC(=O)CSC1=C(C#N)C(=O)NC(c2ccccc2)S1` (configuration not stated), with -0.603; and `O=S(=O)(NCc1ccccc1)c1ccc(Cl)c(S(=O)(=O)NCc2ccccc2)c1`, with 0.165.
Then `COC(=O)c1cc2sc(Cl)cc2n1Cc1nc(-c2cccc(C)c2)oc1C`, with -0.256.
Compound `Cc1cc(C(F)F)n2nc(C(=O)Nc3ccc(S(=O)(=O)N4CCCC4)cc3)nc2n1` returned a z-score of -0.187.
The figure for `CN1CCN(c2ccccc2NC(=O)c2ccc(-c3cccc([N+](=O)[O-])c3)o2)CC1` is -0.00188.
Then `C=CCn1c(N)c(C(=O)NCc2ccco2)sc1=S`, with 0.688.
Turning to `CC(C)(C)c1nnc(N/N=C/c2ccccc2O)n(N)c1=O`, the z-score was determined as -0.149.
Then `CCCCOc1ccc(C(=O)N2CC(C)OC(C)C2)cc1` (configuration not stated), with -0.154; and `C/C(=N/NC(=O)c1cc(Cl)ccc1O)C12CC3CC(CC(C3)C1)C2`, with 3.19 (active); and `Cc1cccc(Nc2nc(NCc3ccco3)c3ccccc3n2)c1`, with 0.729.
Turning to `Cc1ccc(SCc2cc(-c3ccc(Cl)cc3)on2)cc1`, the z-score is 0.048.
The figure for `CCNc1ccc(S(=O)(=O)N(C)C)cc1NCC(=O)Nc1ccc(F)c(Cl)c1` is 0.204; for `COC(=O)COn1c(SC(C)C)nc2ccccc2c1=O` it is 2.57.
In the case of `COc1ccc2c(c1)c(=O)cc(-c1ccccc1)n2C`, the z-score is -0.0758.
Then `CC1CC(C)CN(CCCNC(=O)Cn2ncc3c(=O)oc4ccccc4c32)C1` (configuration not stated), with -0.462; and `COC(=O)C1CCCN1C(=O)c1cccs1` (configuration not stated), with 5.05 (active); and `CCCCN(CC)CCCNC(=O)CS(=O)(=O)Cc1nc(-c2cccc(OC)c2)oc1C`, with 3.63 (active).
The figure for `Cc1nc2ccc(S(=O)(=O)NCC(=O)N3CCCCC3)cc2s1` is -0.09; for `Cc1cc(C)c2cc(C)c3nnc(SCC(=O)NCc4ccc5c(c4)OCO5)n3c2c1` it is -0.513; for `C=CCC(NCc1ccccc1)c1ccc(C)o1` (configuration not stated) it is 0.143.
Then `CN=c1scc(C)n1/N=C/c1ccc(O)cc1O`, with 0.0453; and `Cc1ccc(/C=C/C(=O)c2cc(Br)ccc2OC(=O)c2ccco2)cc1`, with -0.117; and `Cc1cccc(NC(=O)COC(=O)c2ccccc2-c2nc3ccccc3s2)c1C`, with -0.272.
`S=C(NCCc1ccccc1)N/N=C/c1c(Cl)cccc1Cl` had a z-score of 0.353.
The figure for `CCCOc1cccc(C(=O)NC(=S)Nc2cccc(C(F)(F)F)c2)c1` is 3.57 (active); for `Fc1ccc(/C=N/NC(=S)Nc2ccc(Cl)cc2)cc1F` it is 6.19 (active).
In the case of `COc1ccc(OCCN2CCN(C3CC(=O)N(CCC(C)C)C3=O)CC2)cc1` (configuration not stated), the z-score is -0.363.
In the case of `C=CCn1c(SCC(=O)c2[nH]c(C)c(C(=O)OCC)c2C)nc2scc(-c3ccc(OC)c(OC)c3)c2c1=O`, the z-score is -0.123.
The figure for `CCCOc1c(OC)cc(Cl)cc1C1NC(=O)NC(C)=C1C(=O)NCc1ccccc1` (configuration not stated) is -0.431; for `CC(C)(Oc1ccc(Cl)cc1)C(=O)N1CCN(c2ccccn2)CC1` it is -0.0555; for `CCCCn1nnc(NC(=S)NC(=O)c2ccc(-c3cccc(Cl)c3Cl)o2)n1` it is 4.59 (active).
The figure for `CC(C)OCCCNC(=O)c1cc2c(=O)n(C)c3ccccc3c2n1C` is -0.527; for `COC(=O)CNC(=O)C1CCCN1C(=O)OC(C)(C)C` (configuration not stated) (Boc-[ξP]-Gly-OMe) it is -0.536; for `CN=c1scc(-c2cccs2)n1/N=C/c1ccccc1O` it is 0.0374.
The figure for `CC1Cc2ccccc2N1CC(=O)c1c(N)n(Cc2ccccc2)c(=O)n(C)c1=O` (configuration not stated) is -0.314; for `SC(COCc1ccccc1)CN1CCN(Cc2ccc3c(c2)OCO3)CC1` (configuration not stated) it is 3.02 (active).
Consider `CN(C)CCNc1nc2c(c(=O)[nH]c(=O)n2C)n1CCCc1ccccc1`, for which the z-score is 3.35 (active).
With `CCOC(=O)Cc1csc(NC(=O)C2C3C=CC(C3)C2C(=O)O)n1` (configuration not stated), the z-score was -0.0933.
For the compound `CCCc1nc(SCC(=O)N2CCC(Cc3ccccc3)CC2)c2c(=O)n(C)c(=O)n(C)c2n1`, the z-score is 1.98.
The figure for `O=C(O)CC(Cc1ccccc1)c1ccc2c(c1)OCO2` (configuration not stated) is 0.249; for `O=C(CCCCCn1c(=S)[nH]c2ccc(Br)cc2c1=O)NCC1CCCO1` (configuration not stated) it is 1.92; for `S=C(Nc1ccccc1)Nc1ccc(OCc2ccc(Cl)cc2Cl)cc1` it is -0.223.
Then `Cc1cccc(-n2c(-c3csc4ccccc34)n[nH]c2=S)c1`, with 2.62; and `O=C(c1ccc(Br)o1)N1CCN(Cc2ccc3c(c2)OCO3)CC1`, with -1.48.
The figure for `COc1cccc2c1OC[C@@H](CO)[C@H]2N(C)C(=O)Nc1ccccc1` is 6.33 (active); for `CCC(C)Cn1c(S(=O)(=O)O)nc2ccccc21` (configuration not stated) it is -0.238; for `Cc1nc2ccccn2c1C(=O)NN` it is 2.34.
`O=C(c1ccccc1-c1ccccc1)N1CCN(c2ccccn2)CC1` showed a z-score of -0.0481.
The figure for `O=C(NNC(=O)c1cnccn1)c1cccc([N+](=O)[O-])c1` is -0.417; for `COc1cc(/C=C/C(=O)OCC(=O)Nc2ccc(C)c(S(=O)(=O)N3CCCCC3)c2)ccc1O` it is -0.427.
`Cc1cc(OCC(=O)NCC(C)C)cc(C)c1Br` showed a z-score of -0.137.
Then `O=C(N/N=C/c1ccco1)c1cc([N+](=O)[O-])cc([N+](=O)[O-])c1`, with 0.778.
`CC12CCC(C(=O)N3CCCc4ccccc43)(OC1=O)C2(C)C` (configuration not stated) came in with a z-score of -0.143.
Then `S=c1[nH]nc(-c2ccc3ccccc3n2)o1`, with -0.153; and `COc1ccc(N2CCN(C(=O)c3cccc(N4C(=O)C5CC=CC(C)C5C4=O)c3)CC2)cc1` (configuration not stated), with -0.43.
For `O=S(=O)(NCc1csc(-c2cccnc2)n1)c1ccc2c(c1)OCCO2`, the z-score was found to be 2.01.

(Values after PubChem BioAssay AID488969 (Vanderbilt High Throughput Screening Facility, 2010).)
